Compounds with a hit are over-represented: about 13% of the library has one in this group of screens.
WT yeast gro inh: growth inhibition of WT strain, primary screen, mitochondrial fusion inhibitor project, WT and mutant strains, chemical genetic; mitochondrial fusion phenotypic screen; inhibition, % at 10 µM; 2.1% of 190,000 active; in the data active means inhibition above about 58%; tested in S. cerevisiae
CHOP inhibitor: inhibitors of CHOP promoter induction, primary screen, cell-based, unfolded protein response, luciferase reporter. CHO-K1 CHOP-promoter luciferase, tunicamycin-induced, 15-18 h. 3.8% of 220,000 active. AID 2732, 2010. inhibition, % at 10 µM;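 active means compounds that reduced the stress-induced luciferase reporter signal by more than about 70% of percent inhibition, limit read from the data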
Lmaj promast: Leishmania major promastigote growth inhibition, primary screen. Leishmania major promastigotes, resazurin fluorescence viability. inhibition, % at 10 µM. 9% of 200,000 active; in the data active means inhibition above about 50%;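 further: promastigotes grown with compound for 44 hours at 28 °C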
RAM network inh: inhibitors of the yeast RAM network, primary screen, dse1pr::URA3 reporter, 5-FOA selection; S. cerevisiae dse1pr::URA3 reporter, 5-FOA growth OD615, 2 d; analog-sensitive cbk1-as2 kinase mutant strain; inhibition, % at 50 µM; 1.8% of 190,000 active; AID 868, 2007;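 active means inhibition above a set limit, 3 SD over mean compound inhibition, cut at about 8.4% in these data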;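 further: inhibition rescues growth on 5-FOA so higher OD means more RAM inhibition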
Numbers stand for hits; n = inactive; x = not tested or not shown.

SMILES	WT yeast gro inh	CHOP inhibitor	Lmaj promast	RAM network inh
CCCn1ncc(CN2CCN(CCc3ccccc3)C(CCO)C2)c1C (stereo unspecified)	n	n	60	n
COc1ccc(C2CCN(Cc3cccnc3)CC2O)cc1 (stereo unspecified)	n	n	88	n
O=C(Nc1ccc(Cl)cc1)N(Cc1nc2ccccc2c(=O)[nH]1)Cc1cccs1	n	n	85	n
O=C(Nc1ccc2nc(-c3cccnc3)[nH]c2c1)C12CC3CC(CC(C3)C1)C2	n	n	77	n
O=C(Nc1ccc(Cl)c(Cl)c1)N(CCCN1CCOCC1)Cc1cccs1	n	n	n	n
Cc1ccc(NC(=O)CCCCCCCCCCC2COCCO2)c(C)c1 (stereo unspecified)	n	n	n	n
COc1cc(/C=C/c2nc3ccc([N+](=O)[O-])cc3s2)ccc1OCC(=O)O	x	n	x	x
COc1ccc(CNc2oc(COc3ccccc3Cl)nc2C#N)cc1	n	n	n	n
Cc1ccc(N/C=C(\C#N)S(=O)(=O)c2ccccc2)cc1	n	n	n	n
COC1=C(c2ccccc2)C(=O)c2ccccc2C1=O	n	n	n	n
O=C(N/N=C/c1ccc(OC2CSC2)cc1)c1ccc(CN2CCOCC2)cc1	n	n	n	n
COCCN(C(=O)CSc1nc2ccccc2c(=O)n1CCOC)c1c(N)n(Cc2ccccc2)c(=O)[nH]c1=O	n	n	n	n
O=C(O)c1cc(-c2c[nH]c3ccccc23)nc2ccc3ccccc3c12	n	n	n	n
COc1ccccc1CN(Cc1nc2ccccc2c(=O)[nH]1)S(=O)(=O)c1ccc2ccccc2c1	n	n	90	n
Cc1c(C(=O)N(C)C)sc2nc(-c3ccccn3)[nH]c(=O)c12	n	n	n	n
COCc1cc(=O)[nH]c(Nc2nc3ccc(C)cc3o2)n1	n	n	99	n
O=C(/C=C/c1ccccn1)c1cc(Cl)cc(Cl)c1O	x	n	x	x
CC1=C(C(=O)OC(C)(C)C)C(c2cccs2)NC(=O)N1 (stereo unspecified)	n	n	69	n
COc1ccc(CNC(=O)COc2ccc(S(=O)(=O)NC(C)C)cc2)cc1	n	n	64.6	n
O=C(NC1CCCCC1)c1ccc(S(=O)(=O)NCc2ccco2)cc1	n	n	n	n
CCCc1cc(-c2n[nH]c(=S)n2C(C)c2ccccc2)cs1 (stereo unspecified)	64	96	n	n
O=c1cc(CSc2nnc(-c3cccs3)n2Cc2ccccc2)nc2sc3ccccc3n12	n	x	n	8.6
O=C(CSc1nc2ccccc2c(=O)n1Cc1ccco1)N1CCCCCC1	n	n	79.5	n
Cc1ccc(NC(=O)C2(NC(=O)c3ccccn3)CCCCC2)cc1Br	n	n	58	n
CCOc1cccc(OCCCCn2ccnc2)c1	n	n	87	n
SMILES	WT yeast gro inh	CHOP inhibitor	Lmaj promast	RAM network inh
Cc1cc(N)n2ncc(-c3ccc(Cl)cc3)c2n1	n	n	55.2	n
O=C1CC(c2ccccc2)CC2=C1C(c1ccccn1)Nc1ccccc1N2 (stereo unspecified)	n	n	n	n
CC(=O)Nc1nc2ccccc2n1Cc1ccccc1C	n	n	96	n
COc1ccc(C(=O)C[n+]2ccc3c(c2)nc(-c2ccc(OC)cc2OC)n3C)cc1	n	n	87	n
CCCCOC(=O)C1=C(C)Nc2nnnn2C1c1ccccc1Cl (stereo unspecified)	n	83	n	n
Cc1ccccc1CSc1nnc(C)c(=O)n1N	n	n	n	n
COc1cccc(CN2CCC(C(=O)N3CCN(c4ccccc4F)CC3)CC2)c1	n	n	89	n
CCOC(=O)NC(NCc1ccccc1)(C(F)(F)F)C(F)(F)F	n	n	n	n
O=C(Nc1nc2ccccc2[nH]1)C12CC3CC(CC(C3)C1)C2	n	n	90	n
O=C(Nc1ccccc1)N1CCCC1	n	n	96.9	n
COc1ccc(OC)c(C2=Nn3c(nnc3-c3cc(C)[nH]n3)SC2)c1	x	n	x	x
Cc1cccc(CSCCNC(=O)Nc2ccccc2)c1	n	n	n	n
COc1ccc(C(=O)C[n+]2cn(C(F)F)c3ccccc32)c(F)c1	70	n	n	n
CSc1ncc(CO)n1Cc1ccccc1	n	n	n	n
CCOC(=O)c1ccccc1NC1c2ccccc2C(=O)N1c1ccc(C)cn1 (stereo unspecified)	n	85	n	n
CC(=O)Nc1cccc(/C(C)=N\NC(=O)c2ccc(Cn3nc([N+](=O)[O-])c(Cl)c3C)o2)c1	n	n	n	n
Cc1cccc(NC(=S)N/N=C/c2ccc([N+](=O)[O-])s2)c1	n	n	92.8	n
O=C(NCc1ccccc1)C1=C[C@@H](c2csc3ccccc23)C[C@@H](OCCCCO)O1	n	n	n	11
CCOCCCNCc1cc(Cl)cc(Cl)c1OCC	n	n	n	n
COc1ccc2cc(CN(C(=O)Nc3ccccc3OC)C3CCCC3)c(=O)[nH]c2c1	n	n	53	n
COc1ccc(CCNC(=O)COC(=O)C23CC4CC(CC(C4)C2)C3)cc1	n	n	n	n
COc1ccc(CN(CCC#N)C(=S)NC(=O)c2ccccc2)cc1	n	n	59.9	n
Cc1cc(C(=O)NCC(=O)OCC(=O)NCCc2ccccc2)ccc1[N+](=O)[O-]	n	n	n	n
Cc1ccccc1C(=O)N1CCN(c2ccc([N+](=O)[O-])c(NCc3ccco3)c2)CC1	n	n	n	n
O=C(CN1C(=O)c2cccc3cccc1c23)Nc1ccccc1C(=O)NCc1ccco1	n	n	82.5	n
SMILES	WT yeast gro inh	CHOP inhibitor	Lmaj promast	RAM network inh
COc1ccc(NC(=O)CN2CCCCC2)cc1	n	n	n	n
CSc1nc(-c2ccccc2F)c(C#N)c(=O)n1C	n	n	n	8.6
CCC(C)(C)n1nnnc1C(c1ccccc1)N1CCN(Cc2ccccc2)CC1 (stereo unspecified)	n	n	n	n
O=C(C[n+]1cccc(O)c1)Nc1ccc(Br)cc1	n	n	n	n
CN(C)c1ccc(C=Nc2ccc(N(C)C)cc2)cc1	n	n	71	n
COc1ccc(CNCc2cn(-c3cccc(F)c3)nc2-c2ccc(C)o2)cc1	71	n	96	n
COCCN1CCC(CNCc2cn(-c3cc(C)ccc3C)nc2-c2ccccc2)C1 (stereo unspecified)	n	n	100.3	n
CCOc1ccc(NS(=O)(=O)c2cc(NC(=O)CCS(=O)(=O)c3ccc(C)cc3)ccc2OC)cc1	n	n	60.2	n
CC1CC(C)CN(CCOc2ccccc2-c2ccccc2)C1 (stereo unspecified)	n	93	n	n
CN(C)S(=O)(=O)c1ccc(NC(=O)CSc2nc3ccccc3n2-c2ccccc2)cc1	n	n	100	n
CC(C)Oc1ccccc1C1CC(=O)Nc2cc3c(cc21)OCCO3 (stereo unspecified)	n	x	n	n

Screening data deposited in PubChem by several laboratories.
